Data taken from paper PMC4336329 (PLoS ONE, 2015).
In all, about 310,000 compounds went through this assay and about 2,200 (0.71%) showed an effect of 50% or more. Effects have a minus sign here. The list comes from a sample in which strong results are over-represented; it also holds similar structures and randomly drawn compounds.

target: human ether-à-go-go-related gene (hERG) potassium channel (human, UniProt Q12809); assay: primary screen, population patch clamp on CHO cells stably expressing hERG; higher = less effect of the substance
Sequence (Q12809 whole entry, looked up): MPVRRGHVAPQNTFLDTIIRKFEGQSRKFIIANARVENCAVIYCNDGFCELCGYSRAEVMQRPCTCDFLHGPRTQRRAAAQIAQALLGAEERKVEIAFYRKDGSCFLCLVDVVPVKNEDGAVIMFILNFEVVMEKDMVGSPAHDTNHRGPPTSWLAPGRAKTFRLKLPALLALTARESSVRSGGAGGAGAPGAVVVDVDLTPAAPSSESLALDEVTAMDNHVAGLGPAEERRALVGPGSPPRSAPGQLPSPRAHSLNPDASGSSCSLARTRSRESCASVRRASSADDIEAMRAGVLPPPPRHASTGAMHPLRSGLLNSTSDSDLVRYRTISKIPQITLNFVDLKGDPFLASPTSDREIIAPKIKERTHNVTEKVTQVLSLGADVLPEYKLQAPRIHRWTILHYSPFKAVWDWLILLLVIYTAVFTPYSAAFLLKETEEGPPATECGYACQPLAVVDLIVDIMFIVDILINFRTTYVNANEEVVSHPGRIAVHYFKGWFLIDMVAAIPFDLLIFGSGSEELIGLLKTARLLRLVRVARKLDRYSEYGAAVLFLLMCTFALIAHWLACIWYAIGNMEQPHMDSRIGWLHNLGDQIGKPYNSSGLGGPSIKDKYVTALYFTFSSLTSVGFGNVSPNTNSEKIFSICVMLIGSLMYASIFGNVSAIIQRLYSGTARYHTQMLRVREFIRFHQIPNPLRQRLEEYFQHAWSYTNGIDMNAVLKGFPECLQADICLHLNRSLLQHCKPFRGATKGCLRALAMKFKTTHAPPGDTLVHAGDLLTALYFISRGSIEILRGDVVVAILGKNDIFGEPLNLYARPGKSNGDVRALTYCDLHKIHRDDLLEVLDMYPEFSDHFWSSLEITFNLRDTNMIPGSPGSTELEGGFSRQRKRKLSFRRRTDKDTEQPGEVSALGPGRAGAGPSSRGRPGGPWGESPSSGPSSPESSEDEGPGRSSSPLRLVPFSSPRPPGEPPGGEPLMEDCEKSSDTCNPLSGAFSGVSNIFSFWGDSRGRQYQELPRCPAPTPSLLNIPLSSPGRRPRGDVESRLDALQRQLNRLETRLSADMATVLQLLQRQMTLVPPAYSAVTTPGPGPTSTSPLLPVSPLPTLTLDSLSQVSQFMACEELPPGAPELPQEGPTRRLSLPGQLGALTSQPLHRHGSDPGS

Row | SMILES | hERG current change (%, negative = inhibition) at 1uM [%]
1 | CC(C)NC(=S)N=Nc1c(O)[nH]c2ccc([N+](=O)[O-])cc12 | 18.4
2 | CSc1ccc(C2CC(=O)Nc3nc(SC)[nH]c(=O)c32)cc1 (stereo not shown) | 17
3 | COc1ccc(CN2CCC(n3nccc3NC(=O)c3cccc(F)c3)CC2)cc1O | -81.5
4 | O=C(Nc1ccccc1)c1cc2ccccc2o1 | 8.25
5 | CC1(c2ccc([N+](=O)[O-])cc2)NC(=O)N(CC(=O)Nc2ccc(N3CCCCC3)cc2)C1=O (stereo not shown) | 14.8
6 | Cc1cccc(Cn2c(N3CCN(CCO)CC3)nc3c2c(=O)[nH]c(=O)n3C)c1 | 7.07
7 | O=S(=O)(c1ccccc1OC(F)(F)F)N1CCN(c2ccnc3cc(Cl)ccc23)CC1 | 9.89
8 | Cc1c(CCOC(=O)CC23CC4CC(CC(C)(C4)C2)C3)sc[n+]1CC(=O)c1ccccc1.[Br-] | -5.09
9 | Cc1ccc(-n2nnnc2SCc2ccc(C(=O)O)cc2)cc1C | -80.9
10 | COC(=O)c1ccccc1NC(=S)NC(=O)c1ccc(C)cc1 | 9.88
11 | CCOC(=O)N1CCN(C(=O)/C(=C/c2cccs2)NC(=O)c2ccc(OC)c(OC)c2)CC1 | -64.7
12 | Cc1ccc2oc(C(=O)N3CCN(C)C[C@@H]3C(C)C)c(C)c2c1 | 9.07
13 | CCC(=O)c1ccc(OCC(O)CN2CCN(c3ccc(F)cc3)CC2)cc1 (stereo not shown) | -15.1
14 | Cc1ccc(N(CC(=O)NCC2CCCO2)C(=O)Cn2nnc(-c3cccs3)n2)cc1 (stereo not shown) | 2.07
15 | CN1CC(C(=O)c2ccc([N+](=O)[O-])cc2)C(c2ccc(Cl)cc2)C1 (stereo not shown) | -77.1
16 | CCn1cc(C(=O)NCCCN2CCC(C)CC2)c(=O)c2cc(S(=O)(=O)N(C)C3CCCCC3)ccc21 | -74
17 | Cc1cccn2c(=O)c3cc(C(=O)NCc4cccnc4)c(=N)n(CC4CCCO4)c3nc12 (stereo not shown) | -78.5
18 | CCCn1c(SCC(=O)Nc2nonc2C)nnc1-c1ccoc1C | 5.83
19 | CC(=O)OC1C(N2CCCCC2)c2c(ccc(/C=C/C(=O)N3CCCCC3)c2O)OC1(C)C (stereo not shown) | 8.42
20 | Cc1ccc(SC[C@H](Cc2ccccc2)N2CCN(CCc3ccccc3)CCC2=O)cc1 | 8.27
21 | O=C1N(C2CCCC2)C[C@@H]2C[C@@H](c3cccn3-c3nccs3)N3CCC[C@@]123 | -60.3
22 | COc1ccc(Cc2nnc(SCC(=O)Nc3ccc(C)c(Cl)c3)[nH]c2=O)cc1 | 5.51
23 | CC(C)(C)c1ccc(C(=O)C2CCCN(C3CCC3)C2)cc1 (stereo not shown) | 10.7
24 | O=C(CN1C(=O)/C(=C\c2ccccc2Cl)Oc2ccccc21)NCc1cccnc1 | 5.85
25 | COc1cc(OC)cc(C(=O)N2CCC(C(=O)c3ccc(F)cc3)CC2)c1 | -1.28
26 | Cc1[nH]c2ccccc2c1C(=O)CN1CCCC1 | 7.66
27 | Cc1oc(-c2ccc(Cl)cc2)nc1CN1CCCC(C(=O)N2CCN(C(=O)c3ccco3)CC2)C1 (stereo not shown) | -75.1
28 | CCOC(=O)c1oc2ccccc2c1CN1CCOCC1.Cl | -5.9

Row | SMILES | hERG current change (%, negative = inhibition) at 1uM [%]
29 | Cc1onc(NC(=O)NC(=O)c2c(F)cccc2Cl)c1Br | 10.4
30 | COC(=O)c1nc[nH]c1C(=O)OC | 18.4
31 | CCOC(=O)C1(Cc2ccccc2)CCN(Cc2cccc3c2OCO3)CC1 | 1.36
32 | CCN(CC)CCOc1nnc(-c2ccc(C)cc2)c2ccccc12 | -58.4
33 | C/C(=N\N1C(=O)CSC1=S)c1ccc(Br)cc1 | 1.48
34 | COc1ccc(C(C(O)C(=O)c2c[nH]c3ccccc23)N2CCN(c3ccc(OC)cc3)CC2)cc1 (stereo not shown) | 2.28
35 | CC(C)CCC(CCNCc1ccccn1)c1ccc(Cl)cc1 (stereo not shown) | -40.7
36 | COc1cc(/C=N/NC(=O)c2ccccc2)ccc1O | -5.66
37 | Cc1cc(OCCN2CCOCC2)ccc1[N+](=O)[O-].O=C(O)C(=O)O | 10.6
38 | O=C(CCn1c(=O)[nH]c2ccccc2c1=O)N1CCN(c2ccc(Cl)cc2)CC1 | -4.13
39 | O=c1[nH]c(=O)c2nc3ccccc3nc2[nH]1 | 2.78
40 | Br.CC(C)(C)C(=O)CN1C2=NCCCN2c2ccccc21 | -46.9
41 | O=C(N/N=C(\CC(=O)c1cccs1)C(F)(F)F)c1cccnc1 | 12.7
42 | N#Cc1cccnc1N1CCN(C(=O)c2ccco2)CC1 | 12.7
43 | COc1cc2c(c(OC)c1OC)-c1c(cc(OC)c(OC)c1OC)C[C@](C)(O)[C@@H](C)C2 | -58.4
44 | OCC1(Cc2ccc(Cl)cc2)CCN(Cc2ccc3nsnc3c2)CC1 | -6.01
45 | Cc1occc1-c1nnc(SCC(=O)NC2CCCC2)n1-c1ccccc1 | 0.492
46 | CCc1ccc(N(CC(=O)Nc2ccccc2C(=O)N2CCOCC2)S(C)(=O)=O)cc1 | 8.28
47 | Cc1ccc(-c2ccc(C(=O)NCCCNC(=O)c3cnccn3)o2)cc1Cl | 18.8
48 | CNC(=O)c1cc2c(=O)n3cc(C)ccc3nc2n(C(C)C)c1=N | -81.9
49 | COc1ccc(CN2CCOCCOCCOCC2)cc1 | -21.8
50 | COc1ccccc1CNC(=O)CN1CCC(n2cnc3cc(F)ccc32)CC1 | -59.1
51 | O=C(NC1CCCN(Cc2ccc(Cl)cc2)C1)c1cccc(F)c1 (stereo not shown) | -18.6
52 | Brc1cccc(CNc2nc3ccccc3n2CCN2CCCCC2)c1 | -0.507
53 | N=c1c(C(=O)NCCc2ccccc2)cc2c(=O)n3ccccc3nc2n1Cc1ccco1 | -67.5
54 | CCOC(=O)c1c(C)[nH]c(C(=O)N2CCN(C(=O)OCC)CC2)c1C | 7.64
55 | Cc1ccc(CN2CCC(c3cc(-c4cccs4)n[nH]3)CC2)cc1 | -85.6
